Data as given in PubChem BioAssay (NCI).
This is part of a sample that, as a whole, favours compounds with a hit. Of some 83,000 tested, about 20% had one in any assay.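 48-hour exposure, single concentration, 96-well plates; percent growth endpoint where 0 means no net growth. Active: below 10.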 Active and inactive are the calls of the source.

Legend:
Assay in all cases: NCI-60 one-dose screen, 48 h (100 = growth as untreated, 0 = no growth, -100 = all killed)
Conditions in all cases: 10 µM unless noted
[1] = test system: NCI-H23 lung
[2] = test system: NCI-H226 lung
[3] = test system: NCI-H322M lung
[4] = test system: HOP-62 NSCLC
[5] = test system: NCI-H460 lung
[6] = test system: HOP-92 NSCLC
[7] = test system: NCI-H522 lung
[8] = test system: A549/ATCC NSCLC
[9] = test system: 786-0 renal
[10] = test system: COLO 205 colon
[11] = test system: DU-145 prostate
[12] = test system: K-562 leukemia
[13] = test system: MALME-3M melanoma
[14] = test system: MDA-MB-231 breast
[15] = test system: RXF 393 renal
[16] = test system: SF-268 CNS
[17] = test system: SF-295 CNS
[18] = test system: SF-539 CNS
[19] = test system: UACC-257 melanoma
[20] = test system: M14 melanoma

Measured: growth

Nc1ccc(Br)cc1C(F)(F)F
inactive: [1] 95.3% | [2] 105% | [3] 119% | [4] 102% | [5] 111% | [6] 104% | [7] 103% | [8] 102% | [9] 105% | [10] 102% | [11] 116% | [12] 97.1% | [13] 114% | [14] 103% | [15] 116% | [16] 108% | [17] 119% | [18] 97% | [19] 104%

C=CC(=O)Nc1cccc(Oc2nccc(Nc3nnc(-c4ccc(Br)cc4)s3)n2)c1
inactive: [1] 90.8% | [2] 105% | [3] 110% | [4] 91% | [5] 101% | [6] 92% | [7] 84.4% | [8] 100% | [9] 101% | [10] 108% | [11] 103% | [12] 92.6% | [13] 112% | [14] 88.2% | [15] 101% | [16] 93.6% | [17] 96% | [18] 99.7% | [19] 105%

Cc1ccc2c(c1)nc(C)n2-c1ncnc2c1CC(C)c1cc(O)ccc1N2C (stereo not given)
inactive: [1] 65.7% | [2] 74.1% | [3] 64% | [4] 37.8% | [5] 19.7% | [6] 24.7% | [7] 23.6% | [8] 31% | [9] 33.4% | [10] 98.5% | [11] 42.1% | [12] 14.8% | [13] 48.9% | [14] 50.8% | [15] 10.7% | [16] 44.1% | [17] 11.1% | [18] 28.7% | [19] 17.9%

[N-]=[N+]=NCC1OC(n2cnc3c(NC(=O)Nc4ccccc4)ncnc32)C2OC(=O)CC12 (stereo not given)
active: [15] -28.7%
inactive: [1] 106% | [2] 106% | [3] 99.8% | [4] 98.1% | [5] 112% | [6] 86.9% | [7] 107% | [8] 95.2% | [9] 105% | [10] 105% | [11] 109% | [12] 92.7% | [13] 96.9% | [14] 123% | [16] 103% | [17] 100% | [18] 97.8% | [19] 122%

CC1=Nc2cnc(Nc3ccc(N4CCCCC4)cc3)nc2Nc2ccccc21
inactive: [1] 67.1% | [2] 76.6% | [3] 75.7% | [4] 94.4% | [5] 86.8% | [6] 60.9% | [7] 40% | [8] 79.8% | [9] 51.8% | [10] 81.3% | [11] 79.8% | [12] 34.7% | [13] 88.5% | [14] 60.4% | [15] 68% | [16] 91.2% | [17] 83.8% | [18] 79.9% | [19] 93.8%

Cc1ccc(-c2csc(NC(=O)CSc3nc(N)cc(N)n3)n2)cc1
inactive: [1] 42.7% | [2] 96.3% | [3] 87% | [4] 50.9% | [5] 78.6% | [6] 89.3% | [7] 54.6% | [8] 62.7% | [9] 72.2% | [10] 50.8% | [11] 77.2% | [12] 20.1% | [13] 57.9% | [14] 67.5% | [15] 92.1% | [16] 73.6% | [17] 50.2% | [18] 76.9% | [19] 79.9%

CCCCn1c(NC(C)=O)c(S(=O)(=O)c2ccccc2)c2nc3ccccc3nc21
active: [6] 4.95%
inactive: [1] 94% | [2] 92.5% | [3] 105% | [4] 173% | [5] 110% | [7] 94.9% | [8] 97.1% | [9] 105% | [10] 127% | [11] 104% | [12] 69.3% | [13] 98.9% | [14] 109% | [15] 86.8% | [16] 96.7% | [17] 111% | [18] 97.6% | [19] 99.6%

COc1ccc2[nH]cc(-c3nonc3-c3c[nH]c4ccc(Br)cc34)c2c1
inactive: [1] 54.1% | [2] 74.8% | [3] 50.5% | [4] 33.8% | [6] 54% | [8] 35.3% | [9] 61.4% | [10] 32.1% | [11] 43.8% | [13] 70.4% | [15] 76.7% | [16] 47% | [17] 26.1% | [18] 56.3% | [19] 64.2%
active: [5] 8.13% | [7] 8.48% | [12] 7.68% | [14] 5.3%

c1cc(OCCN2CCCCCC2)ccc1CNc1ccc2nc(CCC3CCCCC3)[nH]c2c1
active: [10] -48% | [12] 3.02% | [13] -72.6%
inactive: [1] 82.6% | [2] 60.8% | [3] 81.7% | [4] 60.5% | [5] 68.3% | [6] 23.3% | [7] 68.5% | [8] 70.8% | [9] 54.2% | [11] 69.8% | [14] 25.5% | [15] 56.2% | [16] 69.9% | [17] 79.1% | [18] 72.8% | [19] 31.8%

CNC(=O)Nc1ccc(-c2ccc3ncnc(Nc4cccc(Cl)c4)c3c2)cc1
active: [3] 7.46% | [7] -1.3%
inactive: [1] 62.9% | [2] 68.4% | [4] 71.4% | [5] 77.4% | [6] 37.8% | [8] 41.8% | [9] 71.4% | [10] 66.3% | [11] 44.8% | [12] 60.3% | [13] 53.5% | [14] 65.7% | [15] 50.4% | [16] 52.2% | [17] 59.9% | [18] 74.3% | [19] 65.7%

COc1cc2c(c(OC)c1OC)CCC(c1cccc(C(=O)Nc3ccc(Br)cc3)c1)O2 (stereo not given)
inactive: [1] 75.8% | [2] 62.7% | [3] 50% | [4] 82% | [5] 84% | [6] 17% | [7] 48.8% | [8] 64.2% | [9] 84.1% | [10] 76.5% | [11] 71% | [12] 40.4% | [13] 72.3% | [14] 17% | [15] 75% | [16] 76.6% | [17] 56.5% | [18] 76.6% | [19] 75.6%

COc1ccc(OC)c(Nc2nnc(-c3cc(OC)c(OC)c(OC)c3)o2)c1
inactive: [1] 90.5% | [2] 96.6% | [3] 98.4% | [4] 94.7% | [5] 107% | [6] 107% | [7] 76.6% | [8] 101% | [9] 95% | [10] 104% | [11] 101% | [12] 95.8% | [13] 88.8% | [14] 88.9% | [15] 110% | [16] 99.6% | [17] 101% | [18] 91.3% | [19] 112%

CCOC(=O)c1c(NC(=O)c2ccccc2)sc2c3c(ccc12)OCN(C)C3
active: [3] -11.3% | [5] -67.9% | [6] -4.6% | [7] -51.4% | [9] -79% | [10] -54.7% | [12] -53.3% | [13] -89.2% | [14] -74.7% | [15] -73% | [16] 9.19% | [17] -76.8% | [18] -43.7% | [19] -62.2%
inactive: [1] 12.8% | [2] 87.8% | [4] 52.2% | [8] 22.2% | [11] 11.6%

CNC(=O)NCC1OC(n2cnc3c(NC(=O)Nc4ccccc4)ncnc32)C2OC(=O)CC12 (stereo not given)
active: [15] -22.7%
inactive: [1] 90.2% | [2] 99.2% | [3] 101% | [4] 94.2% | [5] 114% | [6] 71.2% | [7] 106% | [8] 120% | [9] 98.3% | [10] 110% | [11] 110% | [12] 81.1% | [13] 100% | [14] 98.9% | [16] 99.7% | [17] 103% | [18] 104% | [19] 125%

Cc1oc(-c2ccc(Cl)cc2)nc1C1=NN(C(=O)c2ccncc2)C(c2ccccc2)C1 (stereo not given)
inactive: [1] 87.3% | [2] 84.6% | [3] 93.7% | [4] 107% | [5] 98.6% | [6] 96.1% | [7] 86.6% | [8] 87.7% | [9] 83.4% | [10] 108% | [11] 101% | [12] 85.9% | [13] 101% | [14] 76.7% | [15] 82.3% | [16] 89.2% | [17] 89.4% | [18] 95.6% | [19] 103% | [20] 99.2%

CN(C)CCC(CCN(C)C)(C(=O)O)c1ccccc1
inactive: [1] 107% | [2] 106% | [3] 103% | [4] 94% | [5] 104% | [6] 84.9% | [7] 88.2% | [8] 99% | [9] 105% | [10] 108% | [11] 115% | [12] 98.1% | [13] 97.5% | [14] 97.2% | [15] 112% | [16] 107% | [17] 103% | [18] 95.3% | [19] 99.7%
